The source made the active and inactive calls. The calls were made as follows: active = hit-call score of the fitted dose curve at least 0.9, where 1 is the maximum; inactive = score below 0.9.

These results are taken from PubChem BioAssay AID2284201 (EPA ToxCast).

Sequence of SLC6A2 (gene 6530) (P23975 whole entry, looked up): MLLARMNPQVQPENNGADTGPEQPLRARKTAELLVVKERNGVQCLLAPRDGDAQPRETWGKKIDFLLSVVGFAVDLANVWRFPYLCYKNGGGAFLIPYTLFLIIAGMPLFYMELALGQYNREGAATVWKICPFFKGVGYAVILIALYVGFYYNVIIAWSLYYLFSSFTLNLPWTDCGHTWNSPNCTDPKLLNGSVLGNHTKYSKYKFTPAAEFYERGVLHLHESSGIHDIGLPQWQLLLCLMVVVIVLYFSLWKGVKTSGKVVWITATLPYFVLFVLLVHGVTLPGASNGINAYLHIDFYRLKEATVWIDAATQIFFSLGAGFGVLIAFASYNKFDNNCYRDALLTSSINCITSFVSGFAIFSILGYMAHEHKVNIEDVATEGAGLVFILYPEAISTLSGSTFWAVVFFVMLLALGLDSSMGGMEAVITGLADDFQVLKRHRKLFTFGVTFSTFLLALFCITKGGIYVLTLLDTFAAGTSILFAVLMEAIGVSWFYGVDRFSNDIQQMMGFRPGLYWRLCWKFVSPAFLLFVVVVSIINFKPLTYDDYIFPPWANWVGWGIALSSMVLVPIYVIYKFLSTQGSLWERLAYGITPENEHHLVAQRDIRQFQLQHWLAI

This test concerns the target SLC6A2 (gene 6530) (UniProt P23975). Nature of the test: ERF_FR_TR_hSLC6A2: Eurofins (ERF) Radioligand Transport Binding LeadHunter Assay for human Norepinephrine NET Antagonism, conducted at France lab site. As for the experimental part:
ERF_FR_TR_hSLC6A2 is a biochemical, single-readout assay that uses extracted gene-proteins in a cell-free assay. Measurements were taken 2 hour after chemical dosing in a 96-well plate. See NET Human Norepinephrine Transporter Binding (Antagonist Radioligand) Assay, Cerep.ERF_FR_TR_hSLC6A2 is an assay component calculated from the ERF_FR_TR_hSLC6A2 assay. It is designed to measure radioligand binding using a type of binding reporter as detected by scintillation counting with radiometry technology.Data from the assay component ERF_FR_TR_hSLC6A2 was analyzed at the assay endpoint, ERF_FR_TR_hSLC6A2, in the positive analysis fitting direction relative to DMSO as the negative control and baseline of activity. Using a type of binding reporter, loss-of-signal activity can be used to understand changes in enzymatic activity as they relate to gene SLC6A2. To generalize the intended target to other relatable targets, this assay endpoint is annotated to the transporter intended target family, where the subfamily is SLC6 / Monoamine.
Human cells are incubated for 120 minutes at 4C with [3H]nisoxetine (1 nM) ligand and protriptyline as control inhibitor. Test Sample Requirements: Minimum for 1) Screen: 60 ul of 10 mM stock -OR- 1 mg (pre-weighed) for 10 uM final testing. 2) Dose Response: 90 ul of 10 mM stock -OR- 1 mg (pre-weighed) for a top concentration at 10 uM.
On to `CCCCC[C@H](O)CC(=O)CCc1ccc(O)c(OC)c1`, for which the call was inactive.

In the case of `COc1cc(CCC(=O)CC(=O)CCc2ccc(O)c(OC)c2)ccc1O`, the outcome was inactive.

As for `COc1cc(/C=C/C(=O)CC(=O)/C=C/c2ccc(O)c(OC)c2)ccc1O`, the AC50 is 2.63 µM (active).

As to `O=C(/C=C/c1ccc(O)cc1)CC(=O)/C=C/c1ccc(O)cc1`, the AC50 is 2.12 µM (active).
